The values that follow come from PubChem BioAssay (NCI).

This is part of a sample that, as a whole, favours compounds with a hit. Of some 83,000 tested, about 20% had one in any assay.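 Single-concentration screen, 48 h exposure, 96-well plates. Endpoint: percent growth. Below 10 = active.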 A number with no mark means an inactive call. Calls of active or inactive are those of the source.

Test systems include NCI-H23 lung; NCI-H226 lung; NCI-H322M lung; HOP-62 NSCLC; NCI-H460 lung; HOP-92 NSCLC; NCI-H522 lung; A549/ATCC NSCLC; 786-0 renal; COLO 205 colon.
What all share (experiment): NCI-60 one-dose screen, 48 h (100 = growth as untreated, 0 = no growth, -100 = all killed)
What all share (details): 10 µM unless noted

For the molecule `C=C1C(=O)O[C@H]2[C@H]1CC/C(COC(=O)n1ccnc1)=C\CC[C@@]1(C)O[C@@H]21`, the growth was 91.1% in the experiment on NCI-H23 lung; 92.4% with NCI-H226 lung; 113% in the experiment with NCI-H322M lung; 92.5% with HOP-62 NSCLC; 104% in the experiment with NCI-H460 lung; 94.4% in the experiment with HOP-92 NSCLC. Further, the growth in the experiment on NCI-H522 lung was 31.9%; in the experiment with A549/ATCC NSCLC, 93%; in the experiment on 786-0 renal, 102%; in the experiment with COLO 205 colon it was 64.6%.
On to `Cc1cc(NC(=O)CNc2nc(Oc3ccc(F)cc3)nc(-c3ccc(F)cc3)n2)ccc1Cl`, for which the growth was 98.1% in the experiment on NCI-H23 lung; 98.9% in the experiment with NCI-H226 lung; 98.7% with NCI-H322M lung; 94.5% with HOP-62 NSCLC; 99.3% in the experiment on NCI-H460 lung; 97.7% in the experiment with HOP-92 NSCLC. The growth was 85.7% with NCI-H522 lung, 87.1% in the experiment with A549/ATCC NSCLC, 99.5% with 786-0 renal and 112% in the experiment on COLO 205 colon.
For the molecule `Cc1nnc(/N=C2\NC(=O)/C(=C/c3ccsc3)S2)s1`, the growth with NCI-H23 lung is 89.8%; in the experiment on NCI-H226 lung it was 96%; in the experiment with NCI-H322M lung, 92.2%; in the experiment on HOP-62 NSCLC, 80.8%; with NCI-H460 lung it was 67.5%; in the experiment with HOP-92 NSCLC, 96.6%. The growth in the experiment on NCI-H522 lung is 78.1%; in the experiment on A549/ATCC NSCLC, 100%; in the experiment on 786-0 renal it was 94.6%; in the experiment on COLO 205 colon it was 92.2%.
In the case of `C=C1C(=O)O[C@H]2[C@H]1CC/C(COC(=O)Nc1nc3ccccc3[nH]1)=C\CC[C@@]1(C)O[C@@H]21`, the growth in the experiment on NCI-H23 lung was 70.9%; with NCI-H226 lung, 79.8%; with NCI-H322M lung, 105%; in the experiment on HOP-62 NSCLC, 89.9%; in the experiment on NCI-H460 lung, 91.4%; in the experiment on HOP-92 NSCLC, 50.4%. In addition, the growth is -27.2% (active) with NCI-H522 lung, 95.5% in the experiment on A549/ATCC NSCLC, 80% in the experiment on 786-0 renal and 17.3% with COLO 205 colon.
Consider `N#Cc1ccc(N2Cc3cc(Cl)ccc3OC3=C2C(=O)N(Cc2ccc(F)cc2)C3=O)cc1`, for which the growth with NCI-H23 lung is 3.56% (active); in the experiment on NCI-H226 lung, 92.6%; in the experiment on NCI-H322M lung, 96.3%; with HOP-62 NSCLC, 52%; in the experiment with NCI-H460 lung, 23.6%; in the experiment on HOP-92 NSCLC, -64.1% (active). Besides, the growth in the experiment on NCI-H522 lung was -63.2% (active); in the experiment with A549/ATCC NSCLC, 68.5%; in the experiment with 786-0 renal, -90.5% (active); in the experiment with COLO 205 colon, -73.5% (active).
Take `Nc1ccc2c(c1)C(=O)C(=O)c1c-2nc2ccccn12`: the growth is -42.8% (active) in the experiment with NCI-H23 lung; 13.3% in the experiment on NCI-H226 lung; -6.65% (active) in the experiment on NCI-H322M lung; -2.15% (active) in the experiment with HOP-62 NSCLC; 0.968% (active) with NCI-H460 lung; -21.4% (active) in the experiment with HOP-92 NSCLC. The growth in the experiment with NCI-H522 lung is 17.5%; in the experiment with A549/ATCC NSCLC, -45.4% (active); in the experiment with 786-0 renal, 71.4%; in the experiment with COLO 205 colon it was -49.2% (active).
Take `COC1=CC=CC2(OC)C3(O)CCCc4cccc(c43)N3C(=O)COC132` (stereo not given): the growth is 96.1% in the experiment on NCI-H23 lung; 103% in the experiment with NCI-H226 lung; 101% in the experiment on NCI-H322M lung; 102% in the experiment on HOP-62 NSCLC; 105% in the experiment on NCI-H460 lung; 89.9% in the experiment on HOP-92 NSCLC. The growth was 78.8% in the experiment on NCI-H522 lung, 90.8% in the experiment with A549/ATCC NSCLC, 102% in the experiment with 786-0 renal and 107% in the experiment on COLO 205 colon.
For the molecule `c1ccc(-c2n(Cc3ccc4ccccc4n3)cc[n+]2Cc2ccc3ccccc3n2)cc1`, the growth in the experiment with NCI-H23 lung was 22.9%; in the experiment with NCI-H226 lung, 36.2%; in the experiment on NCI-H322M lung, 85.9%; in the experiment with HOP-62 NSCLC, 74.3%; in the experiment on NCI-H460 lung, 41.6%; in the experiment with HOP-92 NSCLC it was -6.03% (active). The growth is 16.2% in the experiment on NCI-H522 lung, 73.3% in the experiment on A549/ATCC NSCLC, 77.7% with 786-0 renal and -49.3% (active) in the experiment on COLO 205 colon.
Take `COC(=O)c1nc(-c2ccccc2)oc1S(=O)(=O)n1nc(-c2ccccc2)cc1N`: the growth was 90.4% in the experiment with NCI-H23 lung; 105% in the experiment with NCI-H226 lung; 90.7% in the experiment on NCI-H322M lung; 101% in the experiment with HOP-62 NSCLC; 100% with NCI-H460 lung; 72.1% with HOP-92 NSCLC. For the same molecule, the growth was 44.3% with NCI-H522 lung, 102% in the experiment on A549/ATCC NSCLC, 87.3% in the experiment on 786-0 renal and -8.05% (active) in the experiment on COLO 205 colon.
With `CCOC(=O)CC[C@H](NC(=O)c1ccc(NC)c2ccccc12)C(=O)OCC`, the growth in the experiment with NCI-H23 lung is 105%; with NCI-H226 lung, 100%; in the experiment with NCI-H322M lung, 106%; in the experiment with HOP-62 NSCLC, 93.6%; in the experiment on NCI-H460 lung, 101%; in the experiment on HOP-92 NSCLC, 92.3%. For the same molecule, the growth in the experiment on NCI-H522 lung is 91.2%; with A549/ATCC NSCLC, 89.9%; with 786-0 renal it was 102%; with COLO 205 colon, 106%.
`c1ccc2nc(N3CCOCC3)c(N3CCCCC3)nc2c1`: the growth in the experiment on NCI-H23 lung was 95.6%; in the experiment with NCI-H226 lung it was 95.8%; in the experiment with NCI-H322M lung it was 95.9%; in the experiment on HOP-62 NSCLC, 94.1%; in the experiment on NCI-H460 lung, 105%; in the experiment with HOP-92 NSCLC, 84.5%. Also, the growth was 85.3% with NCI-H522 lung, 96.9% in the experiment on A549/ATCC NSCLC, 102% with 786-0 renal and 110% in the experiment on COLO 205 colon.
For `C#C[C@@]1(O)[C@@H](CO)O[C@@H](n2cc(Br)c3c(N)ncnc32)[C@@H]1O`, the growth in the experiment with NCI-H23 lung was 2.83% (active); in the experiment on NCI-H226 lung it was 21.2%; in the experiment with NCI-H322M lung it was 1.46% (active); in the experiment on HOP-62 NSCLC, -5.18% (active); with NCI-H460 lung, -36% (active); in the experiment with HOP-92 NSCLC, -27.2% (active). Besides, the growth in the experiment on NCI-H522 lung is -30.7% (active); in the experiment on A549/ATCC NSCLC, -51.8% (active); in the experiment with 786-0 renal it was -48.5% (active); in the experiment with COLO 205 colon, -36.8% (active).
Consider `COc1ccc(-c2nc(C#N)c(NCC(c3ccc(Cl)cc3)N3CCCCC3)o2)cc1` (stereo not given), for which the growth is 91.7% with NCI-H23 lung; 96% in the experiment with NCI-H226 lung; 83.7% in the experiment on NCI-H322M lung; 107% in the experiment on HOP-62 NSCLC; 101% in the experiment on NCI-H460 lung; 89.3% in the experiment with HOP-92 NSCLC. Also, the growth is 84.6% in the experiment with NCI-H522 lung, 93.5% with A549/ATCC NSCLC, 92.5% in the experiment on 786-0 renal and 87.6% with COLO 205 colon.
